# Screens from PubChem BioAssay.
# TDP1 cell noCPT: qHTS for Inhibitors of human tyrosyl-DNA phosphodiesterase 1 (TDP1): qHTS in cells in absence of CPT; AID 686978, 2013; hit rate 15% among 420,000; DT40 Tdp1-/- hTDP1 cells, no CPT, ATP luminescence, 48 h; Potency, µM (doses to about 46.2 µM), for the others: at the top dose activity change, negative = growth inhibition, actives largely listed as inhibitors; further: nearly all actives have a fitted effect of over 55% in size
#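 Compound effects on proliferation are scored in DT40 Tdp1-/-;hTDP1 cells in the absence of CPT. ATP levels (CellTiter-Glo luminescence) are recorded after a ≥48 hr, 37 °C incubation.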
# VDR inh: blocks the human vitamin D receptor; P11473; VDR-SRC2-3 peptide fluorescence polarization, 2 h; hit rate 0.93% among 400,000; Potency, µM, without a hit: max response, negative = inhibition, usual class: inhibitors; AID 504847
# Target sequence (P11473 whole entry, looked up): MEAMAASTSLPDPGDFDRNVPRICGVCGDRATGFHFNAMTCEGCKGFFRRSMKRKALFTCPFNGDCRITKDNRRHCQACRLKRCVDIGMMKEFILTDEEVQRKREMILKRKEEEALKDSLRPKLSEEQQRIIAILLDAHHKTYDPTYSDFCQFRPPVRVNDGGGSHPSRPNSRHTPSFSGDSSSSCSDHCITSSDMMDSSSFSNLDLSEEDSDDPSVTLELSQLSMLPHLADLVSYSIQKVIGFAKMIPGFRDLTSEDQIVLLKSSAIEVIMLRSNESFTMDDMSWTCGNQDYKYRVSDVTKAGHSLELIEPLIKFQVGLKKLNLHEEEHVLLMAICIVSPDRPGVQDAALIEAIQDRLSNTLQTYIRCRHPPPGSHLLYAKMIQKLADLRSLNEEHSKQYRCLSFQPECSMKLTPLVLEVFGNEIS
#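 Compounds are added to VDR with labelled SRC2-3 coactivator peptide and held 2 h at room temperature. Inhibition of the VDR–peptide interaction is then read as a change in fluorescence polarization.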
# PLK1 PBD block: blocks phosphopeptide binding to human PLK1 polo-box domain. P53350. Plk1 PBD binding of FITC phosphopeptide, fluorescence polarization. Potency, µM, for inactives: max response, negative = inhibition, actives largely listed as inhibitors. hit rate 2.8% among 360,000. AID 720504; further: series mostly up to about 57 µM; nearly all actives have a fitted effect of over 65% in size
# GCN5L2 inh: inhibitors of human GCN5L2 histone acetyltransferase; Q92830; GCN5L2 HAT assay, ThioGlo1 CoA-SH fluorescence; Potency, µM (doses to about 58.9 µM), for inactives: at the highest dose activity change, negative = inhibition, usual class: inhibitors; hit rate 0.21% among 390,000; AID 504327
#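 GCN5L2 (20nM final) in 50mM HEPES, 0.1mM EDTA pH 7.5, 0.01% Tween-20 was preincubated 15 min at room temperature with compound, then given ThioGlo1 (50uM), H3(1-25) peptide (75uM) and acetyl-CoA (70uM); CoA-thiol fluorescence (Ex340/Em540) was read at 0 and 20 min.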
# TDP1 inh: inhibitors of human tyrosyl-DNA phosphodiesterase TDP1. hit rate 0.28% among 350,000. Potency, µM (doses to about 130 µM), without a hit: at the highest dose activity change, negative = inhibition, actives largely listed as inhibitors. AID 485290. recombinant TDP1, AlphaScreen DNA substrate cleavage. Q9NUW8; further: nearly all actives have a fitted effect of over 40% in size
#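 Enzyme-compound mixtures sat 15 min at room temperature, followed by a 5 min reaction with 15 nM final substrate and 10 min with AlphaScreen beads. Recombinant human Tdp1 was used at 1 nM final.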
# DT40 TDP1 CPT: DT40-hTDP1 cell growth loss with CPT. Potency, µM (highest dose often 46.2 µM), without a hit: at the top dose activity change, negative = growth inhibition, usual class: inhibitors. hit rate 12% among 420,000. chicken DT40 Tdp1-/-;hTDP1 cells + 20 nM CPT, ATP luminescence, 48 h; further: nearly all actives have a fitted effect of over 55% in size
#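 Cell growth measured by CellTiter-Glo luminescence after a minimum 48 h, 37 C compound exposure with 20 nM CPT in Tdp1-knockout DT40 cells stably expressing hTDP1, seeded 400/well; qHTS titration format.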
# An asterisk follows results filed as active; ? = inconclusive; nt = not tested or not shown; [ ] = another dose, or the depositor's remark. Only some compounds are listed: those with a hit (about 18% of all), similar ones and a draw of the others. The call rests on the fitted dose curve; in most records, active means well fitted curve in the direction sought with a large enough effect; inconclusive means small, poorly fitted or top-dose-only effect, or another doubt; inactive means no such curve, though single readings can be large; an effect the other way counts as inactive or inconclusive. On the % scale 0 is the no-effect control and ±100 the full control effect; potency means the concentration at half of the fitted maximal effect.
SMILES,TDP1 cell noCPT,VDR inh,PLK1 PBD block,GCN5L2 inh,TDP1 inh,DT40 TDP1 CPT
O=C1CC(c2ccc(Cl)cc2)CC(O)=C1C=NCCO (stereo not drawn),-8%,-19%,?,-2%,nt,-2%
COc1ccc(C(=O)/C=C/c2ccc(OC)c(CN3CCOCC3)c2)cc1,23µM*,?,-2%,-6%,8%,?
CCN1C(=O)[C@H]2[C@H]3CN=C(SC)N3[C@@](C)(C(=O)OC)[C@H]2C1=O,0%,13%,-15%,nt,nt,-6%
Cc1ccc(-n2ncc(C(=O)N3CCCCC3)c2C2CCN(C(=O)OC(C)(C)C)CC2)cc1C,?,2%,nt,19%,-5%,?
Cc1cccc2c(N=O)c(O)[nH]c12,?,?,3.8µM*,2%,nt,?
CSCCC(NC(=O)COc1ccccc1)C(=O)N1CCCCCC1 (stereo not drawn),?,-14%,-4%,-1%,0%,-24%
C/C(=N\NC(=O)c1ccccc1F)c1ccc2c(c1)Nc1ccccc1S2,23µM*,-4%,13%,-9%,4%,5.8µM*
O=c1[nH]c(SCCOc2ccccc2F)nc2ccccc12,6.5µM*,0%,-10%,1%,-7%,2%
c1ccc(Nc2cc(-c3ccoc3)ncn2)cc1,-5%,11µM*,nt,-13%,nt,-22%
O=C(CCC1N=C2c3ccccc3N=C(SCc3ccc(Cl)cc3)N2C1=O)N1CCN(c2ccccc2)CC1 (stereo not drawn),21µM*,-8%,nt,-19%,5%,16µM*
Cc1c(O)nc(SCC(=O)Nc2ccc(Cl)cc2Cl)n(-c2ccc(F)cc2)c1=O,-4%,8%,nt,-4%,2%,11%
CC(C)N(C(=O)CSc1nnc(NC(=O)C2CCC2)s1)C(C)C,-9%,-13%,-9%,0%,8%,-9%
Nc1c(C(=O)Nc2ccc(Cl)cc2F)sc2nc(-c3cccs3)ccc12,?,8%,nt,-4%,nt,?
Cc1ccccc1C(=O)Nc1cc2c(cc1N1CCCCC1)n(C)c(=O)n2C,12µM*,17%,nt,-5%,2%,-82%
CCOC(=O)c1c(NC(=O)c2ccc(S(=O)(=O)N3CCC(C)CC3)cc2)sc2c1CCN(C)C2,3.7µM*,5%,nt,-2%,5%,3.7µM*
N#Cc1ccc(C(=O)N2CCCCC2c2cc(C(=O)Nc3ccccc3Cl)no2)cc1 (stereo not drawn),?,nt,0%,nt,nt,-26%
CN(C)CCCNC(=O)CC1C[C@H](C(=O)N2CCOCC2)[C@@]2(CCC3CCCC3)c3[nH]c4ccccc4c3CCN2C1=O (stereo partly drawn),-16%,-15%,-19%,-1%,1%,-17%
CC1CN(C(=S)SCC(=O)c2ccc(Cl)cc2)CC(C)O1 (stereo not drawn),2.6µM*,-9%,-6%,-11%,3%,4.1µM*
CCN(CC)c1ccc(/C=N/O)cc1,-28%,-23%,-9%,1%,2%,-8%
COc1ccc(/C(C#N)=C/c2cccnc2)cc1,nt,nt,nt,-1%,nt,nt
Cc1ccc(CCNC(=O)Cn2ccc3cc(S(=O)(=O)N4CCCC4)ccc32)cc1,23µM*,-7%,-2%,-13%,1%,?
CCc1nnc(NC(=O)c2sc3nc4c(cc3c2N)CCCCCC4)s1,?,-5%,-11%,-20%,50µM*,-4%
COc1cc(C(=O)NCC(c2ccc(N(C)C)cc2)N2CCCC2)cc(OC)c1OC (stereo not drawn),?,-5%,nt,-2%,-1%,18µM*
CCCC1NC(=O)c2cc3ccccc3cc2-n2c1nc1ccc(F)cc1c2=O (stereo not drawn),21µM*,nt,-19%,nt,nt,?
CC(=O)Nc1cc[n+](C(C)C(=O)c2ccc(Cl)cc2)cc1 (stereo not drawn),16µM*,16%,7%,-8%,-1%,16µM*
SMILES,TDP1 cell noCPT,VDR inh,PLK1 PBD block,GCN5L2 inh,TDP1 inh,DT40 TDP1 CPT
CC(=O)OCC1OC(C#Cc2ccc(C)cc2C)C=CC1OC(C)=O (stereo not drawn),nt,nt,nt,nt,1%[21 µM],nt
Cc1ccccc1C(=O)NCC(c1ccc(N(C)C)cc1)N1CCCC1 (stereo not drawn),-16%,10%,nt,-3%,6%,-2%
O=C(N/N=C\c1cccs1)c1ccccc1-n1cccc1,-17%,-5%,-20%,-7%,5%,3%
N#Cc1c(-c2ccco2)nc(SCc2ccc(F)cc2)[nH]c1=O,-2%,-10%,24µM*,-8%,4%,-7%
O=C(C1CCN(S(=O)(=O)c2cccc3nsnc23)CC1)N1CC=C(c2ccccc2)CC1,16µM*,-14%,?,-4%,10%,18µM*
CN(C)c1ccc(C=C2C=Cc3ccccc32)cc1,-17%,15%,4%,nt,nt,-12%
Cc1ccc2nc(SCC(=O)OCc3ccccc3)nc(=O)n2c1,5%,-16%,-9%,-3%,13%,1%
COc1cccc(CNC(=O)c2oc3c(c2C)-c2nn(Cc4cccc(Cl)c4)cc2CC3)c1,18µM*,6%,nt,-17%,1%,?
COc1ccccc1CNc1ncnc2onc(-c3ccc(Cl)cc3)c12,21µM*,-19%,nt,-5%,6%,?
COc1ccc(NC(=O)C(c2cccc3ccccc23)n2c(=O)c(-c3ccco3)nc3ccccc32)cc1 (stereo not drawn),-30%,nt,-15%,nt,nt,?
CC(C)CCN1CCc2nc(-c3ccccc3)c3c(c2C1)COC(C)C3 (stereo not drawn),nt,nt,nt,nt,11%[21 µM],nt
COc1cccc(C(=O)NC(Cc2ccccc2)c2ccc3c(c2)OCCCO3)c1 (stereo not drawn),?,-2%,0%,-3%,1%,?
COc1ccc2c(c1)CC(C(=O)Nc1cc(Cl)ccc1C)CO2 (stereo not drawn),?,0%,nt,-2%,5%,?
O=C(NC(Nc1nc2ccc([N+](=O)[O-])cc2s1)(C(F)(F)F)C(F)(F)F)c1cccnc1,2.3µM*,6%,-3%,0%,1%,3.7µM*
CCc1ccc(-c2nn(CC(=O)NC3CCCCC3)c3c2cnc2ccc(C)cc23)cc1,-5%,6%,nt,0%,8%,-10%
